From the supplement of paper PMC6555819

Experiments:
Test in all cases: PBM binding z-score (relative to random genomic background probes); higher = stronger binding; sequences stand for … in GC…GCGATTGACAGCGTAGAATGAAGG
[1] = system: FXR:RXRa (NR concentration 270 nM, RXRa partner concentration 90 nM)
Summary of the method: (§1)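 Custom Agilent 4×180K protein-binding microarrays carried double-stranded probes. Their 34-nt variable regions held direct-repeat seeds, single-nucleotide variants, half-site ablations and random human genomic background sequences. Arrays were incubated 1 h with ligand-free nuclear receptor dimers in PBS pH 7.4, 2% milk, 0.02% Triton X-100, 1 mM DTT, 0.2 mg/mL BSA and 0.4 mg/ml salmon testes DNA. Antibodies against each partner (one per run) detected binding, and scanned fluorescence was regression-normalized. Binding z-scores use random background probes as reference.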

[2] = system: LXRa:RXRa (NR concentration 270 nM, RXRa partner concentration 90 nM)
Summary of the method: as §1

[3] = system: LXRa homodimer (NR concentration 270 nM)
Summary of the method: as §1

[4] = system: LXRb:RXRa (NR concentration 270 nM, RXRa partner concentration 90 nM)
Summary of the method: as §1

[5] = system: LXRb homodimer (NR concentration 270 nM)
Summary of the method: as §1

[6] = system: PPARa:RXRa (NR concentration 270 nM, RXRa partner concentration 90 nM)
Summary of the method: as §1

[7] = system: PPARg:RXRa (NR concentration 180 nM, RXRa partner concentration 90 nM)
Summary of the method: as §1

[8] = system: PPARg:RXRa 270nM:90nM, anti-RXR (NR concentration 270 nM, RXRa partner concentration 90 nM)
Summary of the method: as §1

[9] = system: PPARg:RXRa 30nM:10nM, anti-RXR (NR concentration 30 nM, RXRa partner concentration 10 nM)
Summary of the method: as §1

[10] = system: PPARg:RXRa 90nM:30nM, anti-RXR (NR concentration 90 nM, RXRa partner concentration 30 nM)
Summary of the method: as §1

Sequence | PBM binding z-score [1] | PBM binding z-score [2] | PBM binding z-score [3] | PBM binding z-score [4] | PBM binding z-score [5] | PBM binding z-score [6] | PBM binding z-score [7] | PBM binding z-score [8] | PBM binding z-score [9] | PBM binding z-score [10]
ACAATGAGGTTACCAAAGATCAGGGAAACGCTTG | 1.97 | 6.4 | 0.286 | 3.25 | 0.572 | 3.26 | 2.36 | 2.11 | 0.698 | 1.61
GCGACTGGGGCAAAGCAGGTTAGCATAAGGTTGG | 0.494 | -0.573 | -0.598 | -0.43 | -1.24 | 0.977 | 1.14 | 0.948 | -0.509 | 0.412
TCTACTAGGTCAACGATGGTCAGCTAATCTGCTA | 3.61 | 3.2 | 0.626 | 2.29 | 0.75 | 4.36 | 6.19 | 6.03 | 4.97 | 5.88
AGAACGGGGGCAATGAGTTGATAGCACGGGTGGC | 2.35 | 2.45 | 0.461 | 4.18 | 6.07 | 3.66 | 2.98 | 4.15 | 2.33 | 3.26
ATCTCTAGGTAAAGATAATTCAGTGAATGCAAAT | 0.311 | 0.4 | 0.217 | 0.485 | 0.372 | 0.312 | 0.908 | 0.48 | 0.443 | 0.348
GCTACTGGGGCATCAGCAGGTTACCATAACTTAA | -0.035 | -0.127 | -0.19 | 0.88 | -0.858 | 1.74 | 2.37 | 2.01 | 0.134 | 1.34
CCTACTGGGCCATCAAGTCATTGATATCAACGTT | -0.198 | -0.233 | -0.0812 | 0.373 | -0.319 | 1.02 | 0.723 | 1.67 | 0.283 | 0.805
TCTGCTAGGTCAACGATAGTCAGCTAATCTGCTA | 3.23 | 2.35 | -0.23 | 1.4 | -0.0504 | 3.14 | 2.53 | 3.15 | 1.95 | 2.82
CGAACTAGGTCATCCTGGACAGTGAATACATTGA | 4.25 | 2.46 | 0.715 | 2.21 | 0.266 | 4.76 | 7.88 | 6.36 | 3.97 | 5.92
ACAGACAGGTGATGAAGGTAACTCAGGCTATCAT | -0.17 | -0.295 | -0.208 | -0.204 | -0.527 | 0.152 | 0.816 | -0.0244 | -0.0108 | -0.132
GCTAGTTGGTCAGTACAAGGTCACACACCGGTCG | 2.58 | 2.63 | 2.97 | 2.59 | 0.352 | 3.05 | 1.38 | 1.94 | 0.146 | 1.33
AGATGTAGGTTATCGGGTCATTCAGTTTGCGCAT | 3.31 | 3.21 | 1.64 | 3.01 | 0.639 | 4.89 | 6.25 | 5.84 | 3.56 | 5.27
TCTTGTAGATCAAACAGGTTAAGAAAGCCTGAGT | 0.553 | 0.608 | 0.121 | 0.509 | -0.073 | 1.1 | -0.134 | 1.44 | 2.65 | 2.3
CCTAGCAGGCCAGTCTGGGTCACTCAAGGCTTGA | 0.876 | 0.686 | -0.81 | 0.487 | -1.44 | 2.13 | -0.179 | 0.439 | -1.1 | 0.0493
CGAATTAGGTCAAGGACAGTGAATCTCCGCACGC | 4 | 2.54 | 0.286 | 1.97 | 0.123 | 4.92 | 6.8 | 6.22 | 3.82 | 5.57
CAGACTAGGTCACCGGAAGGTCAAAGTCCGCATG | 5.95 | 5.63 | 4.26 | 5.14 | 0.786 | 5.42 | 7.82 | 7.03 | 3.63 | 6.35
TCGAGTAGTTTACCAATGGGGCATTCAGCTTTCT | -0.0204 | -0.0341 | -0.552 | 0.423 | -0.375 | -0.115 | -0.798 | 0.325 | 0.821 | 0.499
CCTGCTAGGTCATGGTTAGCTAATCTACAGTATG | 3.74 | 2.32 | -0.0293 | 1.71 | -0.265 | 3.76 | 2.65 | 3.06 | 0.508 | 2.06
AGAATGAGGTTATACGTAGAACAGGGAAGAAAGT | 2.01 | 1.58 | -0.14 | 1.56 | 0.0441 | 3.07 | 2.2 | 1.83 | 1.07 | 1.68
ACTATTAGTTGAGACGAGGGCAAGCGATAGGTTG | 0.338 | -0.125 | -0.12 | -0.138 | -0.0702 | 0.257 | 0.699 | 0.134 | 0.381 | 0.467
AGAATGAGGTTACCAAAGATCAGGGAAACGCTTG | 1.86 | 6.59 | -0.00475 | 3.1 | -0.712 | 3.65 | 3 | 3.03 | 0.954 | 2.22
CGAACGAGGGAATGAGTTGATAGCAAATGCCGAT | -0.82 | -0.749 | -0.474 | -1.01 | -0.729 | -1.17 | 0.578 | -0.457 | -0.284 | -0.51
TCGAGTAGGATAGTCGGGGCATTCAGCCAACATA | -0.379 | -0.526 | -0.613 | -0.239 | -0.624 | -0.194 | -0.199 | 0.184 | 0.98 | 0.413
